About 31,000 (8.9%) of roughly 350,000 compounds were called active. Another 15% or so got no clear call; they are omitted. This is one part of a sample in which actives are shown more often than they occur. Values without a mark were called inactive. The call rests on the fitted dose curve; in most records, active means well fitted inhibition curve with a large enough effect; inconclusive means small, poorly fitted or top-dose-only effect; inactive means no such curve, though single readings can be large or run the other way.
The compounds below were run against Histone-lysine N-methyltransferase EHMT2 (Homo sapiens) (UniProt Q96KQ7) (assay: qHTS Assay for Inhibitors of Histone Lysine Methyltransferase G9a). Conditions: G9a H3K9 monomethylation, AlphaScreen, 2 h; series mostly up to 59 µM; activity, negative = inhibition: at the top concentration.
Sequence of Histone-lysine N-methyltransferase EHMT2 (Homo sapiens) (Q96KQ7 913-1193 limits assumed): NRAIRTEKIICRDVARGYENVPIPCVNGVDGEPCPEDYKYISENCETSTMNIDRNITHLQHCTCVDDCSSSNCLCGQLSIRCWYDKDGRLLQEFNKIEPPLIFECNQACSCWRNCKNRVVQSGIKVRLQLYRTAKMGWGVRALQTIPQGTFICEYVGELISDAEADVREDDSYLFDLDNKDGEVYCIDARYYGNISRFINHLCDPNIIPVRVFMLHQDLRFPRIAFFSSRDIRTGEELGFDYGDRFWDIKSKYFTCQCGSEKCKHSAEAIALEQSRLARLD
Procedure, shortened: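 Step 1: enzyme (final 20 nM) with compound, 15 min RT. Step 2: substrate peptide 500 nM and SAM 20 uM, 2 h RT. Step 3: anti-H3K9me1 antibody and AlphaScreen beads, 10 min, then plate read.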
Further: nearly all actives have a fitted effect of over 75% in size.
On the % scale 0 is the no-effect control and ±100 the full control effect; potency means the concentration at half of the fitted maximal effect.

Row | SMILES | activity, negative = inhibition | Potency
1 | Cc1ccc(N=C2SCCCN2C(=O)c2cccc(N3C(=O)CCC3=O)c2)cc1Cl | 10.1% [at 0.501 µM] | –
2 | COC(=O)c1cc(C(=O)OC)cc(N2C(=O)CC(N3CCN(c4ccccc4)CC3)C2=O)c1 (stereo not given) | – | 15.8 µM (active)
3 | Cc1ccnc(NS(=O)(=O)c2ccc(NC(=O)c3oc4ccc(F)cc4c3C)cc2)n1 | 6.53% [at 0.501 µM] | –
4 | CCOc1ccc(C(=O)NCC(=O)N2CCN(c3ccc(C(F)(F)F)cn3)CC2)cc1 | 13.9% | –
5 | COc1ccc(NC(=O)NCc2ccc3c(c2)OCO3)c(OC)c1 | 123% [at 102 µM] | –
6 | O=C(Nc1ccccc1[N+](=O)[O-])C1C(c2ccccc2)=C1c1ccccc1 | 24.3% [at 0.501 µM] | –
7 | O=C(Cn1c(=O)sc2ccccc21)Nc1nc2c(s1)CCCC2 | -39.4% [at 102 µM] | –
8 | CC1=C(c2ccc(Cl)cc2)S(=O)(=O)N=C1N1CCN(c2cc(C)ccc2C)CC1 | -4.09% | –
9 | C#CCOCCOCCOCCNc1nc(N2CCN(C(=O)Cn3cc(CCCCN)nn3)CC2)nc(N2CCN(C(=O)[C@H](CCCCN)n3cc(CCC(=O)O)nn3)CC2)n1 | 5.8% [at 2.33 µM] | –
10 | CCN1CCN(c2ccc([N+](=O)[O-])cc2C(=O)c2ccc(Cl)cc2)CC1 | 36.3% [at 0.501 µM] | –
11 | CC(C)CN(C(=O)CSc1nncn1C)C1CCS(=O)(=O)C1 (stereo not given) | 7.97% [at 2.33 µM] | –
12 | O=C(NCCCN1CCCC1=O)C(=O)NCC1OCCN1S(=O)(=O)c1ccc(Br)cc1 (stereo not given) | 30.6% [at 102 µM] | –
13 | Cc1cc(C)cc(NC(=O)C(c2ccccc2)N2CCN(CC(=O)N3CCCC3)CC2)c1 (stereo not given) | – | 50.1 µM (active)
14 | COc1ccccc1-n1c(-c2cc(-c3ccco3)[nH]n2)n[nH]c1=S | – | 2.82 µM (active)
15 | CCOC(=O)c1sc(NC(=O)CSc2ncccn2)c(C#N)c1C | -13.3% [at 12.7 µM] | –
16 | O=C(Nc1ncc([N+](=O)[O-])s1)C1COc2ccccc2O1 (stereo not given) | -2.98% [at 12.7 µM] | –
17 | Cc1c(C)c(C)c(S(=O)(=O)NCCc2ccccn2)c(C)c1C | 11% [at 102 µM] | –
18 | CC(C)(C)C(=O)c1cnc(Nc2ccccc2)s1 | -11.7% | –
19 | Cc1sc2ncnc(SCC(=O)Nc3ccc(CN4CCCC4)cc3)c2c1C | 10.2% [at 12.7 µM] | –
20 | Cc1cc(C(=O)COc2ccccc2[N+](=O)[O-])c(C)n1-c1cccc(S(=O)(=O)N2CCOCC2)c1 | -7.78% | –
21 | CCOc1ccc(-c2cc3nc(C4CCN(C(=O)OC(C)(C)C)CC4)c(C(=O)Nc4ccc(C(=O)OC)cc4)cn3n2)cc1 | -20.7% | –
22 | Cc1ccc(NC(=S)NC2CCCC2)cc1 | 23.8% [at 0.501 µM] | –
23 | C=C1CCC(N(O)c2cc(C)on2)C(=C)CCC2C1CC2(C)C (stereo not given) | -0.801% [at 0.501 µM] | –
24 | NS(=O)(=O)c1cccc(NC(=O)CN2CCCc3ccccc32)c1 | – | 44.7 µM (active)

Row | SMILES | activity, negative = inhibition | Potency
25 | CCc1nnc(NC(=O)c2cc(S(=O)(=O)N3CCCCC3)ccc2C)s1 | -44.8% | –
26 | O=C(NCC(c1ccco1)S(=O)(=O)c1cccs1)c1ccc(F)cc1 (stereo not given) | -7.05% | –
27 | Cc1nnc(N2CCC(C(=O)Nc3ccc(F)cc3)CC2)c2nn(-c3ccc(Cl)cc3)c(C)c12 | -2.85% | –
28 | CSc1ccccc1C(=O)OCC(=O)N1CCN(C(C)=O)CC1 | -3.84% [at 12.7 µM] | –
29 | CC(=O)NC1(c2cccc(F)c2)CCN(CC(=O)NC(C)C)CC1 | -5.2% [at 12.7 µM] | –
30 | Cn1c(N)c(C(=O)COC(=O)/C=C/c2cccc(C(F)(F)F)c2)c(=O)n(C)c1=O | 28.8% [at 2.33 µM] | –
31 | CCOc1ccc2nc(Nc3nc4ccc(NC(C)=O)cc4s3)sc2c1 | -13.6% | –
32 | COc1ccccc1CNC(=O)C(Cc1ccccc1)NS(=O)(=O)c1ccc2c(c1)oc(=O)n2C (stereo not given) | 8.23% | –
33 | CN(C)c1nc(=Nc2cccc(Cl)c2)ss1 | – | 6.31 µM (active)
34 | Cc1ccccc1OCC(=O)NNC(=O)c1ccc(-n2cncn2)c([N+](=O)[O-])c1 | 21.2% [at 102 µM] | –
35 | CCOC(=O)C1CCN(C(=O)Nc2cccc(OC)c2)CC1 | 4.16% [at 102 µM] | –
36 | Cc1nnc(SCC2=C(C(=O)O)N3C(=O)C(NC(=O)Cn4nc(C)c(Cl)c4C)C3SC2)s1 (stereo not given) | – | 31.6 µM (active)
37 | Cc1ccc(CN2COc3cc(C)c4c(oc(=O)c5ccccc54)c3C2)cc1 | – | 12.6 µM (active)
38 | NC(=O)NC(CC(=O)NNC(=O)c1ccccn1)c1ccc(Cl)cc1 (stereo not given) | 54.7% [at 12.7 µM] | –
39 | O=C(N1CCOCC1)N1CCOCC1 | 9.64% | –
40 | Cc1ccc(CN2CCN(c3ncccn3)CC2)c(C)c1 | – | 10 µM (active)
41 | CCN(CC)CCNC(=O)c1cc2c(=O)oc3ccc(C)cc3c2s1 | 6.68% | –
42 | CC(=O)Nc1ccc(NC(=O)CCN2C(=O)C3CC=CCC3C2=O)cc1 (stereo not given) | -17% [at 12.7 µM] | –
43 | O=C(N=C1SC2CS(=O)(=O)CC2N1c1cc(Cl)ccc1Cl)C1CC1 (stereo not given) | 0.566% [at 102 µM] | –
44 | Cc1cccc(NC(=O)c2ccc3nsnc3c2)c1C | – | inactive
45 | CCOc1ccc(C2C(C(=O)Nc3ccc(Cl)cc3)=C(C)Nc3nc(C(F)(F)F)nn32)cc1 (stereo not given) | -12% | –
46 | O=S(=O)(NCc1ccc(Cl)cc1Cl)c1cccs1 | 14.7% [at 0.501 µM] | –
47 | O=S(=O)(NCCCCCCNS(=O)(=O)c1c(F)cccc1F)c1ccc2c(c1)OCCO2 | 21.9% [at 2.33 µM] | –
48 | COC(=O)c1ccc(C2C(C(=O)Nc3ccccc3)=C(C)Nc3nc4ccccc4n32)cc1 (stereo not given) | -7.28% | –

Row | SMILES | activity, negative = inhibition | Potency
49 | CCCn1c(SCC(=O)c2ccc3c(c2)OCCO3)nnc1C(C)C | – | 44.7 µM (active)
50 | CC(C)c1ccc(Cn2c(COc3ccccc3)nc3ccccc32)cc1 | 27.2% | –
51 | CC(C)c1ccc(NC(=O)COC(=O)c2ccc(CN3CCCC3=O)cc2)cc1 | -8.03% [at 12.7 µM] | –
52 | COc1cc(NC(=O)CSc2nc3nc(C)c(Cc4ccc(C)cc4)c(C)n3n2)cc(OC)c1OC | 7.15% | –
53 | Nn1c(SCC(=O)NC(=O)NC2CCCC2)nnc1-c1ccccc1F | 17.4% [at 102 µM] | –
54 | NC(=O)CCN1CCN(S(=O)(=O)/C=C/c2ccccc2)CC1 | 29% [at 102 µM] | –
55 | Cc1nn(-c2ccccc2)c(Cl)c1C(=O)Nc1ccccc1 | 50.1% [at 12.7 µM] | –
56 | COc1ccccc1CNC(=O)c1ccc(NC(=O)N2CC(C)Sc3ccccc32)cc1 (stereo not given) | 7.67% | –
57 | O=C(Nc1ccc(F)cc1F)c1ccc2c(=O)n3c(nc2c1)CCCCC3 | -21.5% | –
58 | NNc1nnc(NN)c2ccccc12 | – | 25.1 µM (active)
59 | O=C(Cc1cccs1)NCc1cccc(C(F)(F)F)c1 | 13.6% [at 102 µM] | –
60 | COc1ccc(-c2noc(C(C)NS(=O)(=O)c3ccc(NC(C)=O)cc3)n2)cc1 (stereo not given) | 22.5% [at 102 µM] | –
61 | CC(C)(CNC(=O)CNC(=O)C1CCCCC1)N1CCOCC1 | -2.59% [at 12.7 µM] | –
62 | COc1ccc(S(=O)(=O)N2CCOCC2)cc1NC(=O)c1ccc(OCC(C)C)c(OC)c1 | 22.9% [at 2.33 µM] | –
63 | Cn1c(=O)c2sccc2n(Cc2ccc(Br)cc2)c1=O | 4.98% [at 2.33 µM] | –
64 | COc1ccc(-c2nc3ccc(C(=O)NCc4ccc(C)cc4)cc3nc2-c2ccc(OC)cc2)cc1 | 23.6% | –
65 | COc1ccc(OC)c(-c2noc(N3CCN(c4cc(Cl)ccc4C)CC3)n2)c1 | -5.88% | –
66 | CCNC(=S)NNC(=O)C1CCN(Cc2ccccc2)CC1 | 2.28% [at 102 µM] | –
67 | CCC[C@H]1CCCC/C=C\CCCC(=O)OCCN1C(=O)OC(C)(C)C | 5.32% [at 2.33 µM] | –
68 | COC(=O)C1=C(C)Nc2ncnn2C1c1ccco1 (stereo not given) | 3.2% [at 12.7 µM] | –
69 | Fc1ccc(Nc2nc(SCc3ccccc3Cl)nc3ccccc23)cc1 | 24.3% | –
70 | CCS(=O)(=O)Nc1ccc(C(=O)NCCSc2ccccc2)cc1 | – | 79.4 µM (active)
71 | COCCCNC(=O)Cc1ccc(-n2c(C)nc3cccnc32)cc1 | 3.74% [at 102 µM] | –
72 | Fc1cccc(Cl)c1CSc1ccc(-c2ccco2)nn1 | – | 31.6 µM (active)

Row | SMILES | activity, negative = inhibition | Potency
73 | CC1CCC2(CC1)N=C(c1ccccc1)C(=O)N2CC(=O)Nc1ccc(F)c(Cl)c1 (stereo not given) | 7.11% | –
74 | O=c1[nH]c(=O)n(Cc2ccco2)c2c1C(C(F)(F)F)(C(F)(F)F)N=C(c1ccco1)N2 | – | 50.1 µM (active)
75 | CN(CC(=O)Nc1ccc(OC(F)(F)F)cc1)C(=O)C1CCC1 | -37% [at 12.7 µM] | –
76 | Clc1ccc(CSc2nnc(/C=C/c3ccccc3)o2)c(Cl)c1 | 19.9% | –
77 | CC(C)c1ccc2oc(=O)cc(CN3CCN(Cc4ccccc4)CC3)c2c1 | – | 50.1 µM (active)
78 | O=C1/C(=C\Nc2ccccc2)CCN1c1ncccn1 | – | 50.1 µM (active)
79 | CC1CC(C)CN(CCOc2cccc3ccccc23)C1 (stereo not given) | 17.4% [at 2.33 µM] | –
80 | COc1cc(-c2nn3c(-c4cccc(C)c4)nnc3s2)cc(OC)c1OC | -23.6% [at 12.7 µM] | –
81 | COc1cccc(OCC(O)CN2CCN(CCO)CC2)c1 (stereo not given) | 19.4% | –
82 | COc1cccc(N2CC(NS(=O)(=O)c3cccs3)CC2=O)c1 (stereo not given) | 4.26% [at 102 µM] | –
83 | COc1ccccc1NC(=O)Cn1cnc2ccc(S(=O)(=O)N3CCC(C)CC3)cc2c1=O | -0.173% | –
84 | Cc1ccnc(NS(=O)(=O)c2ccc(NC(=O)c3oc4ccccc4c3C)cc2)n1 | – | 25.1 µM (active)
85 | COCCn1nnnc1C(c1ccccc1Cl)N1CCN(c2ccccc2OC)CC1 (stereo not given) | -5.01% | –
86 | COC(=O)C1=C(NC(=O)C(C)(C)C)CCS1 | – | 1.41 µM (active)
87 | O=C(NNC(=O)c1cc(-c2ccccc2Cl)nc2ccccc12)c1csc(N2CCOCC2)n1 | 10% [at 2.33 µM] | –
88 | COc1cc(NC(=O)CSC(=S)N2CCCC2)c(OC)cc1Cl | 13.5% [at 2.33 µM] | –
89 | COc1ccc(CNC(=O)c2cc3c(=O)[nH]c4ccc(C)cc4c3s2)c(OC)c1 | 9.06% | –
90 | CC(C)NC(=O)/C(C#N)=C\c1ccc(N(C)C)c(Br)c1 | – | 39.8 µM (active)
91 | O=C1CC(c2cccc(F)c2)C2=C(CCCC2=O)N1 (stereo not given) | 24.3% | –
92 | C/C(=N/NC(=O)c1ccc(Br)o1)c1ccc(C)o1 | 3.1% | –
93 | CN(C)CCCn1c(SCc2ccc(Cl)cc2)nnc1-c1ccncc1 | 14% [at 0.501 µM] | –
94 | COc1ccc([C@H]2CC(=O)C=C(c3ccc(OC(F)(F)F)cc3)C2)cc1OC | -10% [at 2.33 µM] | –
95 | COC(=O)c1cc(C(=O)NC(C)C2CC3CCC2C3)cc([N+](=O)[O-])c1 (stereo not given) | -43.7% [at 102 µM] | –
